# Results taken from PubChem BioAssay.
# Several values for one entry are separate records, joined by “and”; a condition that tells them apart may be missing. Equal entries are not always repeated. Activity calls are given as the source filed them. Rule as the data show it, unless noted: active = inhibition above about 80%; inactive = the rest.
# Key:
# [1] = viability loss with induced miR-34 in A549 – imaging, A549 dox-inducible miR-34, nuclei and caspase counts, primary screen (AID 1347080;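 active = compounds whose cell count with miR-34 switched on is under 0.7 times the count with it off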); settings: A549 miR-34 inducible, Hoechst nuclei count, 48 h
# [2] = MELAS cybrid and Rieske KO viability enhancers – cell-based, MELAS cybrids, Rieske KO mouse fibroblasts, CellTiter-Glo, primary screen (AID 1508586;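 active = mean z-score across replicates of 1.96 or higher in either the MELAS or the Rieske mutant cell line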;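 also: z relative to plate mean and SD of compound and empty wells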); settings: low glucose
# [3] = growth inhibition, single agent or in combination, cell-based, chromothripsis tumors, cisplatin or BGB combos (AID 1671449); settings: LFS_MB_P medulloblastoma cells;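 also: cells exposed for 96 hours; 0% = vehicle DMSO and 100% = killing by high DMSO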
# [4] = growth inhibition, single agent and combos, cell-based, chromothripsis tumors, cisplatin or BGB combos (AID 1671450); settings: HDN33 neuroblastoma cells, stronger effect = higher value;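 also: cells exposed to compound for four days; 0% = vehicle DMSO and 100% = cell killing by high DMSO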
# [5] = growth inhibition, single agents and combos, ICB984, cell-based, cisplatin or BGB combos, synergistic combos for chromothripsis tumors (AID 1671451; call rule not given here;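 also: cells exposed for 96 hours before readout; 0% = vehicle DMSO and 100% = killing by high DMSO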); settings: ICB984 medulloblastoma cells, drug combinations, stronger effect = higher value
# [6] = growth inhibition, single agents and combos, LFS_MB_1R, cell-based, cisplatin or BGB combos, synergistic combos for chromothripsis tumors (AID 1671452); settings: LFS_MB_1R medulloblastoma cells, stronger effect = higher value;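 also: cells exposed for 96 hours before readout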
# [7] = growth inhibition, single agents and combos, HTB85, cell-based, BGB or cisplatin IC20 combos, synergistic combos for chromothripsis tumors (AID 1671453); settings: HTB85 osteosarcoma cells, drug combinations, stronger effect = higher value;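 also: cells exposed for 96 hours before readout; 0% = vehicle DMSO and 100% = high DMSO killing control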
# [8] = growth inhibition, single agents and combos, CRL2098, cell-based, BGB or cisplatin IC20 combos, synergistic combos for chromothripsis tumors (AID 1671454); settings: CRL2098 osteosarcoma cells, drug combinations, stronger effect = higher value;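 also: cells exposed for 96 h before readout; 0% = vehicle DMSO and 100% = killing by high DMSO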
# [9] = growth inhibition, single agents and combos, HD-MB03, cell-based, BGB or cisplatin IC20 combos, synergistic combos for chromothripsis tumors (AID 1671455; in the data active = inhibition above about 83%;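 also: 0% = vehicle DMSO and 100% = high DMSO as cytotoxic control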); settings: HD-MB03 medulloblastoma cells, stronger effect = higher value
# [10] = growth inhibition, single agents and combos, UWB1.289, cell-based, BGB or cisplatin combos, synergistic combos for chromothripsis tumors (AID 1671456); settings: UWB1.289 ovarian carcinoma cells, stronger effect = higher value;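 also: cells exposed to compound for four days; 0% = vehicle DMSO and 100% = killing by high DMSO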
# [11] = growth inhibition, single agents and combos, LFS_MB_2R, cell-based, cisplatin combos, synergistic combos for chromothripsis tumors (AID 1671457); settings: LFS_MB_2R medulloblastoma cells, stronger effect = higher value;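 also: cells exposed to compound for four days before readout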
# [12] = growth inhibition, MDA-MB-436, cell-based, BGB or cisplatin combos, synergistic combos for chromothripsis tumors (AID 1671458; call rule not given here;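 also: cells exposed for 96 hours; 0% = vehicle DMSO and 100% = killing by high DMSO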); settings: MDA-MB-436 breast carcinoma growth inhibition, drug combinations, stronger effect = higher value
# [13] = UWB1.289_BRCA1 ovarian cancer growth, cell-based, BGB or cisplatin combinations (AID 1671459); settings: UWB1.289 BRCA1 ovarian carcinoma, drug combinations, stronger effect = higher value
# [14] = drug combination toxicity in non-malignant astrocytes – cell-based, BGB or cisplatin IC20 combos, cytotoxicity control for chromothriptic childhood tumor combination screen (AID 1671460); settings: Human astrocytes, viability inhibition, drug combinations, at 0.5 µM, stronger effect = higher value;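 also: cells exposed to compounds for 96 hours before viability readout; 0% = vehicle and 100% = killing control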
# [15] = BT084 cell growth, single and combined drugs, ICGC_MB145, cisplatin and BGB IC40 combos (AID 1671461); settings: BT084 medulloblastoma cells, drug combinations, stronger effect = higher value;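 also: cells exposed to drugs for 96 hours; 0% = vehicle DMSO and 100% = high DMSO full killing control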
# [16] = RCMB18 cell growth, single agent and combined, cisplatin and BGB IC40 combos (AID 1671462); settings: RCMB18 medulloblastoma cells, stronger effect = higher value;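 also: cells exposed to compound for four days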
# [17] = CRL1545 cell growth, single agent and combined, cisplatin and BGB IC20 combos (AID 1671464); settings: CRL1545 osteosarcoma cells, stronger effect = higher value;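 also: cells exposed to compound for 96 hours before readout; 0% = vehicle DMSO and 100% = high DMSO killing control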
# [18] = compounds altering viability of human ES cells (AID 493140; call rule not given here;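 also: cells exposed to compounds for four days before counting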); settings: human embryonic stem cell survival screen; stronger effect = higher value
# [19] = P. berghei load reduction in hepatocytes – cell-based, HepG2, luciferase luminescence, HepG2 viability, primary screen (AID 624349; in the data active = parasite load remaining mostly below about 12%, no sharp cut-off; inactive = mostly above about 10%;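 also: 100% = mean of DMSO negative control wells on the same plate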); settings: P. berghei liver stage in HepG2, luciferase luminescence, concentration not given here; parasite load remaining: stronger effect = lower value; viability: measured here: HepG2 viability without parasites
# [20] = stronger effect = lower value, cell number ratio, induced over uninduced
# [21] = measured here: relative caspase fold change +Dox/-Dox
# [22] = measured here: total cells with miR-34 induction, stronger effect = lower value
# [23] = measured here: total cells without miR-34 induction
# [24] = MELAS cybrid survival, CellTiter-Glo 48 h, stronger effect = higher value
# [25] = Rieske KO mouse fibroblast survival, CellTiter-Glo 72 h
# [26] = measured here: combination with BGB IC40, at 0.05 µM
# [27] = measured here: with BGB IC20 combination, at 0.5 µM
# [28] = measured here: with cisplatin IC20 combination, at 0.5 µM
# [29] = measured here: combination with cisplatin, at 0.5 µM
# [30] = measured here: combination with cisplatin, at 5 µM
smiles,measurement,setting,value
NC(=S)NN=Cc1ncccc1N,fold change,[1]; [20],1.15 (inactive)
same,fold change,[1]; [21],0.619
same,cell count,[1]; [22],1840
same,cell count,[1]; [23],1600
same,z-score,[2]; [24],1.28
same,z-score,[2]; [25],3.3
same,inhibition,"[3]; at 0.5 µM, stronger effect = higher value",-16.7% (inactive)
same,inhibition,"[3]; measured here: combination with BGB IC20, at 0.005 µM",-2.55%
same,inhibition,"[3]; measured here: combination with BGB IC40, at 0.005 µM",-23%
same,inhibition,[3]; [26],-3.08%
same,inhibition,"[3]; measured here: combination with cisplatin, at 0.5 µM, stronger effect = higher value",-29.8%
same,inhibition,"[3]; measured here: combination with cisplatin, at 5 µM, stronger effect = higher value",-31.8%
same,inhibition,"[4]; BGB combo, at 5 µM",85%
same,inhibition,[4]; at 0.5 µM,11.9% (inactive)
same,inhibition,"[4]; cisplatin combo, at 5 µM",80.1%
same,inhibition,[4]; [27],3.11%
same,inhibition,[4]; [28],14.3%
same,inhibition,"[4]; single agent, at 5 µM",84.5%
same,inhibition,"[5]; BGB IC20 combo, at 0.005 µM",-9.24%
same,inhibition,"[5]; BGB IC40 combo, at 0.005 µM",-38.2%
same,inhibition,"[5]; BGB IC40 combo, at 0.05 µM",-31.3%
same,inhibition,[5]; at 0.5 µM,-16.4% (inactive)
same,inhibition,"[5]; cisplatin combo, at 0.05 µM",-36.5%
same,inhibition,"[5]; cisplatin combo, at 0.5 µM",-17.6%
same,inhibition,"[5]; cisplatin combo, at 5 µM",-14.8%
same,inhibition,"[5]; measured here: 5 uM single agent, at 5 µM",-38.9%
same,inhibition,[6]; at 0.5 µM,-7% (inactive)
same,inhibition,[6]; [26],-3.08%
same,inhibition,[6]; [29],22.7%
same,inhibition,[6]; [30],-19.1%
same,inhibition,[7]; at 0.5 µM,-8.27% (inactive)
same,inhibition,"[7]; measured here: with BGB IC20, at 0.5 µM",-17.3%
same,inhibition,"[7]; measured here: with BGB IC20, at 5 µM",67.1%
same,inhibition,"[7]; measured here: with cisplatin IC20, at 0.5 µM",-3.68%
same,inhibition,"[7]; measured here: with cisplatin IC20, at 5 µM",77.8%
same,inhibition,"[7]; single agent, at 5 µM",84.1%
same,inhibition,[8]; at 0.5 µM,-55.6% (inactive)
same,inhibition,"[8]; measured here: combination with BGB at IC20, at 0.5 µM",-6.91%
same,inhibition,"[8]; measured here: combination with cisplatin at IC20, at 0.5 µM",-62.8%
same,inhibition,[9]; at 0.5 µM,-11.3% (inactive)
same,inhibition,"[9]; measured here: combo with BGB at IC20, at 0.5 µM",-13%
same,inhibition,"[9]; measured here: combo with cisplatin at IC20, at 0.5 µM",-15.8%
same,inhibition,[10]; at 0.5 µM,-4.48% (inactive)
same,inhibition,"[10]; measured here: inhibition with BGB combination, at 0.05 µM",-19.9%
same,inhibition,"[10]; measured here: inhibition with cisplatin combination, at 0.05 µM",-12.6%
same,inhibition,[11]; at 0.5 µM,-23.1% (inactive)
same,inhibition,[11]; [29],-11.4%
same,inhibition,[11]; [30],-13.5%
same,inhibition,[12]; at 0.5 µM,-24% (inactive)
same,inhibition,"[12]; measured here: BGB combination, at 0.5 µM",-21.8%
same,inhibition,"[12]; measured here: BGB combination, at 5 µM",39.5%
same,inhibition,"[12]; measured here: cisplatin combination, at 0.5 µM",-34.4%
same,inhibition,"[12]; measured here: cisplatin combination, at 5 µM",62.7%
same,inhibition,"[13]; BGB combination, concentration series, at 5 µM",56.4%
same,inhibition,[13]; at 0.5 µM,0.83% (inactive)
same,inhibition,"[13]; cisplatin combination, concentration series, at 5 µM",62.5%
same,inhibition,[14],13.8% (inactive)
same,inhibition,[14]; measured here: combo with BGB IC20,17.9%
same,inhibition,[14]; measured here: combo with cisplatin IC20,11.3%
same,inhibition,[15]; at 0.5 µM,-38.9% (inactive)
same,inhibition,"[15]; cisplatin combination, at 0.5 µM",-29.3%
same,inhibition,"[15]; cisplatin combination, at 5 µM",-3.12%
same,inhibition,"[15]; measured here: BGB IC40 combination 0.05 uM, at 0.05 µM",-31.2%
same,inhibition,"[15]; single agent, at 5 µM",-27%
same,inhibition,[16]; at 0.5 µM,-9.8% (inactive)
same,inhibition,"[16]; cisplatin combo, at 5 µM",15.6%
same,inhibition,"[16]; measured here: BGB IC40 combination, at 0.05 µM",-6.51%
same,inhibition,[16]; [29],3.15%
same,inhibition,"[16]; single agent, at 5 µM",-34.2%
same,inhibition,[17]; at 0.5 µM,10.3% (inactive)
same,inhibition,[17]; [27],-9.01%
same,inhibition,[17]; [28],19.9%
same,inhibition,"[17]; single agent, at 0.05 µM",29.3%
same,inhibition,"[17]; single agent, at 5 µM",63.9%
CCCCC[C@H](O)/C=C/[C@@H]1[C@@H](C/C=C\CCCC(=O)O)[C@@H](O)C[C@H]1O (tested in a mixture with another compound),survival,[18],6.75 (inactive)
same,parasite load remaining,[19],74.8% (inactive) and 88.7% (inactive)
same,viability,[19],111% and 88.8%
same,fold change,[1]; [20],0.919 (inactive)
same,fold change,[1]; [21],1.17
same,cell count,[1]; [22],8520
same,cell count,[1]; [23],9270
same,z-score,[2]; [24],-0.0339 (inactive)
same,z-score,[2]; [25],-1.21
